# KDM5B inhibitor = blocks human KDM5B histone demethylase activity; Q9UGL1; KDM5B demethylase, FDH-coupled NADH fluorescence (FDH is formaldehyde dehydrogenase); Potency, µM (titrated, usually from 57.7 µM), most hits filed as inhibitors; actives 2.6% (n = 220,000); active means well fitted inhibition curve with a large enough effect; further: 0% is about no effect; nearly all actives have a fitted effect of over 70% in size
# Target sequence (Q9UGL1 whole entry, looked up): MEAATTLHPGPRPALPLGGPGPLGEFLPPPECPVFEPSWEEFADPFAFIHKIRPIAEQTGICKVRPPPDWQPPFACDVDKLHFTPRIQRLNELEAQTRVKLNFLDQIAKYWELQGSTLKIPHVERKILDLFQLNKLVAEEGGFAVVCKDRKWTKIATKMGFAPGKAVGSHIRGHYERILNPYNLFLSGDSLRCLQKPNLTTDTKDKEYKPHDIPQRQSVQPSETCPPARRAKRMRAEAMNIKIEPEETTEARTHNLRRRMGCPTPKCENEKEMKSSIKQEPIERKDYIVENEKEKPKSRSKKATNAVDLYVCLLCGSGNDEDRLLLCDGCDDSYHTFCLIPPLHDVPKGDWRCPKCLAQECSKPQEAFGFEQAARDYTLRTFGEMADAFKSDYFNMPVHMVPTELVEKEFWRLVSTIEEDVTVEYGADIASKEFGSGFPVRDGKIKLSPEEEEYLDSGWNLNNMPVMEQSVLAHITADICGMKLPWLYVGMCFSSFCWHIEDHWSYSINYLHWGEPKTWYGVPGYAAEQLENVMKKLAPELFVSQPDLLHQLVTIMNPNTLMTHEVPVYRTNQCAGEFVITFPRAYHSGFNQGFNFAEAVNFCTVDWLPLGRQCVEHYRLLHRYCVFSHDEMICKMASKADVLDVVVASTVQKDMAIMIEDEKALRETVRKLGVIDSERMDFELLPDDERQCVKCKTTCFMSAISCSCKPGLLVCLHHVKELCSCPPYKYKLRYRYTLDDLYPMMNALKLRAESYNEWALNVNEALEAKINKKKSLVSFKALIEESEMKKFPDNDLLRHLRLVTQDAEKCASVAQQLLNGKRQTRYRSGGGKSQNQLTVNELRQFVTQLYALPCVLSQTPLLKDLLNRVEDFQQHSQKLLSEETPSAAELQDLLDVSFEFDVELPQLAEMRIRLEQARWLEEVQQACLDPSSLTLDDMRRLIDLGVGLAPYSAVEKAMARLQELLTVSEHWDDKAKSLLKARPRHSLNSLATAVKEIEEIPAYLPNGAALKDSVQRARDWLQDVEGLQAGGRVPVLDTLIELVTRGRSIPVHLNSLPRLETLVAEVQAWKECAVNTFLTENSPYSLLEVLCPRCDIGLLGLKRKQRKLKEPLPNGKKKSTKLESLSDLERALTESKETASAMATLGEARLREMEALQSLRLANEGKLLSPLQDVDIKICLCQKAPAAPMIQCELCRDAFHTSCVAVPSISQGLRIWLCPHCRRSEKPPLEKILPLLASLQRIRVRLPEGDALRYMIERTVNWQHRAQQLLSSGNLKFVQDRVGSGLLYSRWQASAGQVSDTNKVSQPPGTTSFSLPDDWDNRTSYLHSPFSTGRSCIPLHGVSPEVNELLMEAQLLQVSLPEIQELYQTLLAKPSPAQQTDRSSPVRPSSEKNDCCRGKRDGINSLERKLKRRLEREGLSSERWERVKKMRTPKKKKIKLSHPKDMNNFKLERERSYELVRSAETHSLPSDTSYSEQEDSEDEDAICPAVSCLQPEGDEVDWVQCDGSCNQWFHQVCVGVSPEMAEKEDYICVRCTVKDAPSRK
#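 Here, H3K4me3 peptide (12.5 µM in substrate mix) is demethylated by KDM5BΔAP, 200 nM final, after 10 min compound exposure. Formaldehyde product is coupled through FDH (0.25 U/mL in mix) to NADH fluorescence; 30-min ΔRFU feeds dose-response curves.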
# * = called active by the depositor; i = inactive; ! = a repeat was not active. Many of the other results were omitted from the sample, so hits are more common in it than they were. Potency means the concentration at half of the fitted maximal effect.
SMILES,KDM5B inhibitor
O=C(Nc1cccc2[nH]ccc12)C(=O)N1CCCCC1,i
O=C1Nc2ccc(-c3ccc(Cl)cc3)cc2C(=O)N2CCN(C(=O)c3cccs3)C[C@H]12,i
CC(=O)Nc1cccc(C(=O)N2CCC(n3cc(-c4nc(C5CC5)no4)nn3)C2)c1 (stereo unspecified),i
O=C(NCc1nnc2ccc(-c3ccccc3)nn12)c1ccccn1,28µM*
NC(=O)[C@@H]1CCCN1C(C(=O)O)c1cn(CCC(=O)O)c2cc(Br)ccc12 (stereo partly specified),i
COc1ccc(-c2nc(C3CC3)nc3c2CCN(CC2CCCCC2)CC3)cc1,25µM*
O=C(NCc1cccc(F)c1)c1cnc2c(c1)N(Cc1ccccc1)CCC2,5.6µM*
CS(=O)(=O)N1CCC(OC2CCN(C(=O)Nc3ccccc3F)CC2)CC1,i
COCc1nnc2n1CCC(NC(=O)c1ccco1)CC2 (stereo unspecified),i
O=C(NCCCOC1CCCCC1)c1cc(=O)c2ccccc2o1,i
CCNC(=O)NC(=O)CN1CCN(c2ccccc2Cl)CC1,i
C/C(=C/C(=O)C(F)(F)F)N1CCN(c2ccccn2)CC1,i
Cc1ccc2nc(C)c(C(=O)NCC(F)(F)F)cc2c1,i
O=C(Cn1ccn2nc(-c3ccccc3)c(CO)c2c1=O)Nc1ccc2c(c1)OCO2,i
O=S(=O)(c1ccc(F)cc1)N1CCN(Cc2ncc(-c3ccc(F)cc3)o2)CC1,i
Cc1cc(C(=O)CSc2nnc(COc3ccccc3Cl)n2C)c(C)n1Cc1cccs1,i
O=C(NCCc1ccncc1)c1ccc(Cl)cc1Cl,i
CC(C)CNc1ccc2c(n1)C(C)(C(=O)NC1CCN(C)CC1)CN(Cc1ccccc1)C2 (stereo unspecified),i
Cc1cc(C)cc(NC(=S)N[C@H]2CO[C@H]3[C@@H]2OC[C@@H]3n2nnnc2Oc2cccc(N(C)C)c2)c1,25µM*
CCN1C(=O)C2(CC(=O)Nc3[nH]ncc32)c2ccccc21 (stereo unspecified),i
O=C(Nc1ccc(SC(F)F)cc1)c1ccncc1,i
O=C(c1cc(-c2ccc(O)cc2)n[nH]1)N1CCCC(CCc2ccc(F)cc2)C1 (stereo unspecified),i
Cn1c(C(=O)NCCc2ccccc2)cc2sc(Cl)cc21,i
Cc1ccc2cc(C(=O)N(Cc3ccco3)C3CC3)[nH]c2c1,i
Cc1ccc(-c2nc(C(=O)NCc3ccc(F)cc3)no2)cc1,i
SMILES,KDM5B inhibitor
O=C(NCc1nnc2ccc(-c3ccc(Cl)cc3)nn12)c1cccc(Cl)c1,22µM*
Cc1ccccc1-c1cc2c(ccn2C)c(C(=O)NCCc2cnc[nH]2)n1,40µM*
COc1ccc(C)cc1NC(=O)N1CCC(N2CC3CC(C2)[C@H]2CCCC(=O)N2C3)CC1 (stereo partly specified),i
O=C(Cn1nc(-c2cccc([N+](=O)[O-])c2)c2ccccc2c1=O)NC1CCCCC1,i
CCNC(=O)C1CCc2ncc(-c3ccsc3)n2C1 (stereo unspecified),i
CCCCC(=O)Nc1cccc(-c2nc3ccccc3o2)c1C,i
Cn1c(=O)c(=O)n(C)c2cc(N3CCCCC3)c(NS(=O)(=O)c3ccc(C(C)(C)C)cc3)cc21,i
Cc1ccc(NC(=O)CSc2nnc(Cc3ccccc3)n2-n2cccc2)c(C)c1,i
O=C(Nc1nc(-c2ccc(Br)s2)cs1)C1CCC1,i
CCOc1cccc(-c2nc(C3CCOC3)no2)c1 (stereo unspecified),i
C#CC[N+](CC#Cc1ccccc1)(CCC)CCC,i
CN(CCCNC(=O)c1nc2ccccc2c(=O)[nH]1)C(=O)c1cccc(Cl)c1,i
CNC1C2CC3CC(C2)CC1C3 (stereo unspecified),i
CC(NC(=O)c1ccc2c(c1)N(Cc1ccccc1)C(=O)c1ccccc1S2=O)c1ccc2c(c1)OCCO2 (stereo unspecified),i
COc1ccc(CC(=O)NC2CCN(c3nnc4cccc(C)n34)CC2)cc1,28µM*
O=S(=O)(NCCCn1ccc2ccccc21)c1ccccc1F,i
O=c1[nH]c(N2CCN(c3ccc(F)cc3)CC2)nc2c1CCC2,i
COCCOC1CCN(C(=O)NCc2ccccc2)CC1,i
COc1ccc(CN2CCNc3cnc(OCc4cccnc4)cc3C2)cc1,28µM*
O=C(O)CCNS(=O)(=O)c1ccc(Cl)c(C(=O)O)c1,i
CCc1nn2c(C)c(C(=O)Nc3ccc(F)cc3)nnc2c1-c1ccc(OC)cc1,i
Cc1cc(OC(=O)c2cccc(C)c2C)ccc1C(C)C,i
Cc1cccc(C(=O)N2CCC(c3nc4ccccc4o3)CC2)c1,i
Cc1cn2nc(C(=O)NCc3ccc(F)cc3)cc2c(N(C)Cc2ccccc2)n1,25µM*
Cc1ccc2oc(-c3ccc(Cl)cc3)nc2c1,i
SMILES,KDM5B inhibitor
O=C(NCc1nnc2n1CCC2)c1ccc2nc(-c3ccc(F)cc3)cn2c1,32µM*
CC1(C(=O)NCCOc2ccccc2)CCCc2cnc(Nc3cccnc3)nc21 (stereo unspecified),i
Cc1n[nH]c(C)c1I,i
O=C1CC2(CCN(Cc3cccnc3)CC2)Oc2ccccc21,35µM*
COCCNC(=O)c1ccc(-c2ncc3cnc(-c4cccc(F)c4)cn23)cc1,35µM*
CCN(CC)C(C)CNC(=O)NC1CC1 (stereo unspecified),i
O=C(NCc1ccc(F)cc1)c1nc(-c2ccc(Cl)cc2Cl)c2cnccn12,56µM*
C=C(C)CNCC1(O)CCCN(Cc2cccc(F)c2F)C1=O (stereo unspecified),i
CC(NC(=O)C1CCN(c2ccc(C#N)cn2)CC1)c1ccc(F)cc1 (stereo unspecified),i
CC(C)CCNC(=O)CCCc1nnc2c(=O)n(-c3cccc(F)c3)ccn12,i
CCCCCSc1nc2c(c(=O)[nH]c(=O)n2C)n1Cc1ccc(Cl)cc1,i
Cc1ccc(S(=O)(=O)N(CC(=O)NCCO)Cc2c(F)cccc2Cl)cc1,i
O=C(CSc1nc2ccccc2o1)Nc1ccccc1Oc1ccccc1,i
CN(C)C[C@@H]1CN(c2ccccn2)C[C@H]1NC(=O)NC1CCCCC1,32µM*
CC1=C[C@@H](CNC(=O)CN(C)C)[C@H](C(C)C)C[C@H]1Cc1nc2ccc(Cl)cc2[nH]1,i
Cc1noc2c(-c3ccnn3C)cc(-c3ccc(F)cc3)nc12,i
CNCCN1C(=O)CC[C@H]2CN(C(=O)N3CCOCC3)CC[C@H]21,i
CCOC(=O)C1=C(CS(=O)(=O)c2ccc(Cl)cc2)NC(=O)NC1c1ccc(SC)cc1 (stereo unspecified),i
Cn1c(=O)c2c(ncn2CC(=O)c2ccc3ccccc3c2)n(C)c1=O,i
Cc1ccc(CN2CCCCCCNC(=O)CC2c2ccccc2)o1 (stereo unspecified),i
CCCCCCn1c(SCC(=O)Nc2ccccc2)nc2c1c(=O)n(C)c(=O)n2C,i
O=C1CC2(CCN(S(=O)(=O)c3cccs3)CC2)Oc2ccccc21,18µM*
CN1C(=O)c2cccn2CC1CNC(=O)c1n[nH]c(=O)c2ccccc12 (stereo unspecified),i
COc1ccc(-c2ocnc2C(=O)Nc2ccc3c(c2)OCCO3)cc1OC,i
COCCNC(=O)c1cc(C2CC2)nc2c1c(C1CCCNC1)nn2C (stereo unspecified),89µM*
C[C@@H](NC(=O)C[C@@H]1c2nc(-c3cccnc3)sc2C[C@@H]2[C@](C)(CO)[C@H](O)CC[C@]21C)c1ccccc1,32µM*
O=C(Nc1nc(-c2cccs2)cs1)C1CC(=O)N(c2ccccc2F)C1 (stereo unspecified),i
COc1ccc(N2CC(c3noc(-c4cc(C)cc(C)c4)n3)CC2=O)cc1OC (stereo unspecified),i
